Luc counter: blocks Kinase-Glo luciferase, a counter-screen artifact; Q27757; Kinase-Glo luciferase, ATP luminescence, 8 min; Potency, µM (highest dose often 38.3 µM), without a hit: top-dose activity change, negative = inhibition, usual class: inhibitors; 200,000 tested, 0.28% active; note: % is set by controls: 0 for no effect and ±100 for the full control effect; nearly all actives have a fitted effect of over 60% in size
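Recombinant Kinase-Glo luciferase, 10 uM ATP (linear range), luciferin; imidazole pH 7.2 / KCl / MgCl2 / Tween / BSA buffer; 8 min RT; luminescence.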
ELG1 genotoxic: induces genotoxicity in HEK293T cells with luciferase-tagged ELG1; HEK293T ELG1-luciferase reporter, luminescence, 16 h; 330,000 tested, 1.3% active; Potency, µM (highest dose often 46 µM), for the others: at the highest dose activity change, positive = activation, most hits filed as activators; AID 504466; note: % of control where 0% means no effect; nearly all actives have a fitted effect of over 60% in size
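16 hr compound incubation (37 °C, 5% CO2) of HEK293T cells carrying luciferase-tagged ELG1; luciferase then measured by ONE-Glo luminescence after 30 min at RT.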
Rab9 promoter act: activates the Rab9 promoter; Huh7 Rab9 promoter-luciferase reporter, luminescence, 24 h; Potency, µM (doses to about 9.22 µM), inactives show at the top dose activation, negative = inhibition, usual class: activators; 320,000 tested, 2.8% active; AID 485297; note: % of control where 0% means no effect; nearly all actives have a fitted effect of over 60% in size
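Luminescence from Amplite-detected luciferase (10 minutes, ambient) reports Rab9 promoter activation. Before that, stable Rab9-luciferase Huh7 cells (1500/well, reduced-serum OP-MEM I plus 10% FBS) were exposed to compound for 24 hours at 37C.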
NPC1 promoter act: activators of NPC1 promoter; Huh7 NPC1 promoter luciferase reporter, 24 h; Potency, µM (highest dose often 9.22 µM), for inactives: at the top dose activation, usual class: activators; 320,000 tested, 2.4% active; note: % of control where 0% means no effect; nearly all actives have a fitted effect of over 60% in size
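Luciferase expression driven by the NPC1 promoter was measured in stably transfected Huh7 cells after a 24 h compound incubation, using a luciferase reagent and a luminescence read.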
SMN2 splice enh: increases expression of the SMN2 splice variant; Potency, µM (series often up to 46.1 µM), inactives show top-dose activity change, positive = activation, hits mostly activators; AID 1458; 210,000 tested, 2.8% active; HEK293 SMN2-luciferase splicing reporter, luminescence, 30-36 h; note: % of control where 0% means no effect; nearly all actives have a fitted effect of over 55% in size
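HEK293 cells carry an SMN2 […]–luciferase reporter in which exon 7 inclusion puts luciferase in frame. Cells were plated 10-12 h before compound addition, then incubated 30-36 h at 37C. ONE-Glo luminescence was read; sodium butyrate at 4.5 mM final served as control.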
FLuc modulator: firefly luciferase modulation, counter-screen for miR-21 project; P08659; purified FLuc, Km substrates, luminescence inhibition; Potency, µM (titrated, usually from 57.5 µM), without a hit: at the top dose activity change, negative = inhibition, hits mostly inhibitors; 360,000 tested, 6.9% active; AID 588342;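 note: plate controls were vehicle for no effect and reference inhibitor for full effect; nearly all actives have a fitted effect of over 55% in size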
Target sequence (P08659 whole entry, looked up): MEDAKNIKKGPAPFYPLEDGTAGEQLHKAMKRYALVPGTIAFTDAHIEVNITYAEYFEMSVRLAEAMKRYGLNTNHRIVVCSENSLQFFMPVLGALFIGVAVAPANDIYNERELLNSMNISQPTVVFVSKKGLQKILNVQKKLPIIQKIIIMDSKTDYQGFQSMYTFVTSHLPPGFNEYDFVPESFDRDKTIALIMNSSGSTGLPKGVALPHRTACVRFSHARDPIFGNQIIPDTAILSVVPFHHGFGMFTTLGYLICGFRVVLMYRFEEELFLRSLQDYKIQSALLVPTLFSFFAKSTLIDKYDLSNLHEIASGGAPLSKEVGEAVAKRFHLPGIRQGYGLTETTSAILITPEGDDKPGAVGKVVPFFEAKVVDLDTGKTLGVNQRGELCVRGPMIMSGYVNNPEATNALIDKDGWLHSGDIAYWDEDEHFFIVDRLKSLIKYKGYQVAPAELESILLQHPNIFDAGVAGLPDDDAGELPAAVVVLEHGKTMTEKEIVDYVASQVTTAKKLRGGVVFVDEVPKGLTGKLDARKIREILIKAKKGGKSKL
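Biochemical qHTS of compounds, final roughly 60 µM downward over six points, against 10 nM purified firefly luciferase using Km concentrations of substrates (10 uM D-luciferin, 10 uM ATP) in Tris acetate pH 7.5 buffer; luminescence output.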
Active calls of the source: *; ? = inconclusive; . = not tested or not shown; [ ] = another dose, or the depositor's remark. Hits are enriched below; roughly 7.3% of the tested compounds scored in any of these assays. Calls come from the whole dose curve; as a rule, active = well fitted curve in the direction sought with a large enough effect; inconclusive = small, poorly fitted or top-dose-only effect, or another doubt; inactive = no such curve, though single readings can be large; an effect the other way counts as inactive or inconclusive. Potency is the fitted concentration of half-maximal effect.

SMILES	Luc counter	ELG1 genotoxic	Rab9 promoter act	NPC1 promoter act	SMN2 splice enh	FLuc modulator
O=C(Nc1ccncc1)c1cccs1	-10.6%	-0.7%	2.9%	-1.0%	13.7%	3.4%
O=C(N/N=C/c1ccccc1O)c1cccc2ccccc12	.	24.3%	-39.1%	-33.9%	.	?
Cn1ncc([N+](=O)[O-])c1C(=O)Nc1ccc(-c2nc3ccccc3[nH]2)cc1	3.7%	?	?	?	?	21.3µM*
COc1cc(/C=N/NC(=O)CC2(C)OCCO2)cc(Br)c1O	-0.7%	0.9%	-1.5%	-3.6%	-1.4%	-1.8%
COc1ccc2cc(C(N)=O)c(=Nc3ccccc3)oc2c1	5.5%	?	1.58µM*	3.55µM*	-12.8%	0.5%
COc1cc(C(=O)Nc2ccc(C)cn2)c([N+](=O)[O-])cc1OC	1.4%	2.3%	-0.5%	-9.2%	2.7%	-0.1%
CCCCC(=O)Nc1ccc(C(=O)Nc2nc(CC(=O)OCC)cs2)cc1	19.5%	-1.0%	-4.2%	-3.3%	-11.5%	19µM*
O=C(Nc1ccc(N2CCCC2)cc1)c1cccc(-c2cc3ccccc3oc2=O)c1	0.9%	-1.7%	0.9%	5.9%	-18.0%	10.7µM*
CCc1ccc(-c2nc(SCC(=O)N3CCOCC3)n[nH]2)cc1	.	9.5%	21.7%	7.0%	.	16.9µM*
N/C(=N\OS(=O)(=O)c1ccc(Cl)cc1)c1ccccn1	-2.7%	23.1µM*	22.7%	20.0%	-6.1%	-18.6%
NC(C(=O)O)(c1ccc(P(=O)(O)O)cc1)C1CC1 (configuration not stated)	.	.	.	.	7.3%	.
O=C(NC(Cc1ccccc1)c1nc2ccccc2[nH]1)c1cccc([N+](=O)[O-])c1 (configuration not stated)	.	-3.0%	-3.3%	9.9%	.	-17.7%
CCOC(=O)C(CC)Sc1ncnc2sc3c(c12)CCCC3 (configuration not stated)	.	.	.	.	-13.7%	?
CN(C)c1ccc(/C=N\NC(=O)c2ccc(Cn3cc(Cl)cn3)cc2)cc1	-1.0%	-3.2%	2.4%	-0.3%	-12.5%	12µM*
CC(=O)Nc1ccc(/C(C)=N/NS(=O)(=O)c2ccc(C)cc2)cc1	-1.3%	0.7%	0.1%	-1.6%	-18.2%	2.9%
CSc1cccc(NC(=O)Cn2c3ncccc3c(=O)n2-c2ccc(C)cc2)c1	.	.	.	.	.	-4.3%
CCOC(=O)Cc1c(C)nc2c(-c3ccccc3)c(C)nn2c1C	-0.9%	-0.2%	0.4%	-2.0%	-10.6%	21.3µM*
Cn1nnnc1SCCCNCc1cccc(OCc2ccc(F)cc2)c1	.	.	.	.	.	-6.6%
Cc1ccc2[nH]c3c(=O)n(CC(=O)N4CCN(c5ccccc5F)CC4)ncc3c2c1	.	.	.	.	.	0.1%
O=c1[nH][nH]cc1C=Nc1ccc(Cl)cc1Cl	8.2%	8.8%	-1.8%	-4.5%	-3.9%	7.57µM*
CCc1cccc(C)c1NC(=O)Cn1ccn(-c2ccc(F)cc2)c(=O)c1=O	.	.	.	.	.	4.4%
Cc1ccc(C(c2sc3nc(-c4ccco4)nn3c2O)N2CCOCC2)cc1 (configuration not stated)	.	.	.	.	.	-0.2%
CCCCC[C@H](O)/C=C/C=C\C=C\[C@@H](O)C/C=C\CCCC(=O)O	0.3%	.	.	.	17.4%	.
O=C(Cn1ncc2ccc(Cl)cc21)NCc1ccc(F)cc1	.	.	.	.	.	-3.3%
Cc1ccc(C)c(NC(=S)Nc2ncccc2C)c1	0.3%	?	?	22.0%	.	16.9µM*
SMILES	Luc counter	ELG1 genotoxic	Rab9 promoter act	NPC1 promoter act	SMN2 splice enh	FLuc modulator
CCc1ccc(CNc2ccc3c(c2)ncn3CC)cc1	.	?	2.51µM*	2.51µM*	.	10.7µM*
O=C(O)COc1ccc(-c2nnn(Cc3ccccc3F)n2)cc1	-0.1%	6.9%	-0.6%	8.6%	7.3%	19µM*
COc1cc2oc(-c3ccccc3)cc(=O)c2cc1O	2.3%	.	.	.	.	.
COc1cc(SC)ccc1C(=O)Nc1ccc2c(c1)OCCO2	-18.3%	?	0.891µM*	?	5.62µM*	0.536µM*
Cc1cccc(-c2nc(C#N)c(NCc3ccco3)o2)c1	.	?	?	?	.	10.7µM*
CC1CCc2c(sc(NC(=O)CSc3nc(N)cc(=O)[nH]3)c2C(N)=O)C1 (configuration not stated)	.	-1.0%	-4.0%	-6.7%	.	16.9µM*
FC(F)(F)c1cc(Cl)c2nnc(-c3cccnc3)n2c1	.	2.7%	6.2%	3.2%	.	1.2%
CCOC(=O)c1sc(=NC(=O)c2ccc(S(=O)(=O)N(C)c3ccccc3)cc2)n(C)c1C	-5.4%	-8.9%	-1.8%	-2.2%	-9.2%	-0.5%
Cc1ccc(NC(=O)N2CCc3ccccc32)cc1C	-9.8%	0.651µM*	0.316µM*	0.501µM*	1.41µM*	0.675µM*
Cc1ccc(C(=O)N/C(=C\c2ccc(-c3cc(Cl)ccc3Cl)o2)C(=O)NCc2cccnc2)cc1	-0.6%	4.8%	?	?	8.3%	19µM*
Cc1ccc(N=C2NC(=O)/C(=C\c3ccco3)S2)cc1	-2.8%	?	?	?	16.2%	16.9µM*
CCOc1c(Br)cc(/C=N\NC(=O)c2ccccc2)cc1OC	0.1%	-8.2%	-3.0%	-2.0%	6.9%	5.36µM*
O=C(NCc1ccccc1)c1ccc(OC2CSC2)cc1	1.6%	12.2%	7.1%	12.1%	-19.1%	-1.2%
CC(C)(C)c1ccc(-c2noc(CCC(=O)NCC3CCCO3)n2)cc1 (configuration not stated)	-2.0%	13.9%	-20.5%	-14.7%	-58.0%	1.9µM*
COc1ccc(-c2nnc3c4ccccc4c(C)nn23)cc1	7.7%	?	?	?	?	15.1µM*
CCc1ccc(OCC(=O)N/N=C(\C)c2ccc(-n3ccnc3)cc2)cc1	.	8.6%	17.9%	14.6%	.	1.35µM*
